Six1-Eya2 blk = inhibitors of human Six1/Eya2 interaction; Q15475+O00167; AlphaScreen GST-Six1/His-Eya2 binding, biochemical; stronger effect = lower value; activity change, % (no concentration beside the values); hit rate 0.56% among 360,000; AID 651725; in the data active means activity change below about -65%; inconclusive means mostly about -30% to -63%
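Six1/Eya2 binding was read as AlphaScreen signal after compounds were pinned into GST-Six1 plus His-tagged Eya2 (5X stock 250/500 nM) in pH 8.0 Tris/NaCl/TCEP buffer, beads added, then incubated 1 h, 37 C, dark.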
CtBP-E1A blk = CtBP/E1A binding inhibition. hit rate 0.49% among 340,000. activity change, % (concentration not given with the values). AlphaScreen GST-E1A/His-CtBP binding, 1536-well; stronger effect = lower value; in the data active means activity change below about -65%; inconclusive means mostly about -30% to -63%
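GST-E1A and His-tagged CtBP (125 nM each as 5X stock) were preincubated with pin-transferred compound for 2 h at 37 °C in the dark, then glutathione donor and nickel acceptor beads were added for 1 h before AlphaScreen reading.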
GALK inhibitor = blocks human galactokinase activity; P51570; Purified GALK, Kinase-Glo residual ATP luminescence; Potency, µM (top dose mostly 57.5 µM), usual class: inhibitors; hit rate 0.007% among 270,000; AID 1868
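The enzyme phosphorylates galactose (100 uM) using ATP (35 uM); inhibition is detected as higher residual ATP, quantified by bioluminescence after 1 h reaction at room temperature, pH 8.0.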
Eya2 phos inh = blocks the phosphatase activity of human Eya2 | recombinant Eya2, OMFP fluorescence dephosphorylation (OMFP is methylfluorescein phosphate) | AID 488837 | O00167 | Potency, µM (series often up to 76.9 µM), most hits filed as inhibitors | hit rate 0.006% among 330,000
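Eya2 protein (added as 0.2 uM solution) was preincubated with compound for 10 min at ambient temperature in 50 mM HEPES pH 7.5, 50 mM NaCl, 5 uM MgCl2, 0.05% BSA, 1 mM DTT. OMFP (added at 50 uM) then reacted 10 min; fluorescence read at 485/525 nm.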
TrxR1 inh = inhibitors of rat thioredoxin reductase 1; O89049; Potency, µM (doses to about 114 µM), usual class: inhibitors; AID 588453; hit rate 1% among 390,000; recombinant rTrxR1, NADPH fluorescence consumption, selenite substrate; further: nearly all actives have a fitted effect of over 65% in size
Target sequence (O89049 whole entry, looked up): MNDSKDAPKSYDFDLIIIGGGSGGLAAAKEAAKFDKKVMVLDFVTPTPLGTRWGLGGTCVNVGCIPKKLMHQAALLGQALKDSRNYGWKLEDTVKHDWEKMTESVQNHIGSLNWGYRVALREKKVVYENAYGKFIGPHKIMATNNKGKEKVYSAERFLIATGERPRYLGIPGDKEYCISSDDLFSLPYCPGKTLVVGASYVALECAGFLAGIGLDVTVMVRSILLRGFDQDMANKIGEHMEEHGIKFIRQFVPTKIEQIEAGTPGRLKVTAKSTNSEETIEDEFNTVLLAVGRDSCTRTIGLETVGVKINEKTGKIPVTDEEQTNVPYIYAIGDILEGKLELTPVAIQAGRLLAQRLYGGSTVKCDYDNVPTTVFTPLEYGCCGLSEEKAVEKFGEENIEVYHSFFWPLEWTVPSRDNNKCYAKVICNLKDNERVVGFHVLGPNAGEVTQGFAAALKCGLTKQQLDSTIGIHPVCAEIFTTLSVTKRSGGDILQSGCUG
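Rat TrxR1 (90 nM in the dispensed reagent) was pre-reduced with 400 uM NADPH for 5 min at room temperature, then incubated with compound for 15 min. After 400 uM selenite was added, NADPH fluorescence (Ex 340/Em 450 nm) was followed for 8 min.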
TrxR1 substrate = substrates of rat thioredoxin reductase 1 | O89049 | purified TrxR1 substrate turnover, NADPH consumption readout | Potency, µM (top dose mostly 114 µM) | hit rate 0.01% among 390,000; further: nearly all actives have a fitted effect of over 50% in size
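Rat TrxR1, dispensed at 90 nM, was prereduced with 400 uM NADPH (final) for 5 min at ~22 deg C, then incubated with compound 15 min before 400 uM selenite. A first-read NADPH fluorescence drop versus no-compound background flagged substrates.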
A number is an active result; n = inactive; u = inconclusive; x = no result shown; ! = not confirmed by another sample; [ ] = another dose, or the depositor's remark. Sampled rows, rich in hits. Any-hit rate of the full collection: about 1.5%. Unless noted, the call rests on the fitted dose curve; in most records, active means well fitted curve in the direction sought with a large enough effect; inconclusive means small, poorly fitted or top-dose-only effect, or another doubt; inactive means no such curve, though single readings can be large; an effect the other way counts as inactive or inconclusive.

SMILES	Six1-Eya2 blk	CtBP-E1A blk	GALK inhibitor	Eya2 phos inh	TrxR1 inh	TrxR1 substrate
CC(C)c1ccc(S(=O)(=O)/N=C2/C=C(Sc3ncn[nH]3)C(=O)c3ccccc32)cc1	n	n	n	n	u	14.1µM
Cc1nn2c(C)c(C(=O)N3CCN(c4ccccc4)CC3)cnc2c1-c1ccccc1	x	x	x	x	n	n
COc1ccc(NC(=S)Nc2cccc([N+](=O)[O-])c2)cc1	n	n	n	n	18µM	n
Cc1ccc(NC(=O)c2cc(N3C(=O)CCC3=O)ccc2N2CCOCC2)cc1	n	n	n	n	n	n
Cc1ccc(NC(=O)c2cc(-c3ccc(C)o3)nc3ccccc23)cc1	n	n	n	n	11µM	n
CC[N+](C)(C)c1ccc(/C=C/c2ccc3ccccc3n2)cc1	x	x	x	x	n	n
COC(=O)C1=C(C(=O)OC)SC(=C2C(=S)C(C)(C)N(C(=O)C3CC3)c3ccccc32)S1	-77	-80	n	n	n	n
CCOC(=O)C(NCc1ccccn1)(NC(=O)c1cccnc1)C(F)(F)F (stereo not given)	-83	n	n	n	n	n
Cc1ccc2occ(CC(=O)Nc3ccc(S(=O)(=O)N4CCCC(C)C4)cc3)c2c1 (stereo not given)	x	x	x	x	n	n
COC(=O)c1nnn(CC(=O)Nc2cc(F)ccc2F)c1C(=O)OC	x	x	x	x	n	n
O=C(Nc1ccc2nc(-c3cccs3)c(-c3cccs3)nc2c1)N1CCCC1	x	x	x	x	n	n
CC(=O)c1cccc(-n2c(CCC(=O)O)ccc2-c2ccc(C)cc2)c1	n	n	n	n	u	n
Cc1cccc(NC(=O)Cn2nc(-c3ccco3)ccc2=O)c1C	n	n	n	n	u	n
COc1ccc(NC(=O)CCCS(=O)(=O)c2nc(-c3ccc(OC)c(OC)c3)cc(C(F)(F)F)n2)cc1OC	x	x	x	x	25.1µM	n
O=C1CN(C(=O)COC(=O)/C=C/c2ccco2)c2ccccc2N1	n	n	n	n	n	n
COc1ccccc1-c1cc(C(F)(F)F)nc(S(=O)(=O)CCCC(=O)Nc2ccc(F)c(Cl)c2)n1	x	x	x	x	n	n
O=C(NNC(=S)NC(=O)c1cccnc1)c1ccc(F)cc1	n	n	n	n	n	n
Cc1ccc(Sc2cc(NCCCO)c([N+](=O)[O-])c3nonc23)cc1	n	n	n	n	13µM	n
O=C(NCc1ccc2c(c1)OCO2)c1nc(S(=O)(=O)Cc2ccccc2F)ncc1Cl	n	x	n	n	n	n
O=[N+]([O-])c1ccc2[nH]c(O)c(N=NC(=S)NCC3CCCO3)c2c1 (stereo not given)	n	n	n	n	n	n
CCOc1ccc(NC(=O)c2cc3c(n(-c4ccc(OC)cc4)c2=O)CC(C)(C)CC3=O)cc1	x	x	x	x	n	n
CC(Oc1ccccc1)C(=O)N[C@@H]1C(=O)N2[C@@H]1SC(C)(C)[C@@H]2C(=O)OCc1ccccc1 (stereo not given in full)	x	x	x	x	50.1µM	n
O=C(Cc1ccc(-c2ccccc2)cc1)NCCS(=O)(=O)N1CCN(c2cccc(Cl)c2)CC1	x	x	x	x	n	n
Cc1ccc(S(=O)(=O)N2CCCN(C)CC2)cc1	n	n	n	n	28µM	n
CC(C)(C)n1ncc2c(=O)n(Cc3cccc(C(F)(F)F)c3Cl)cnc21	x	x	x	x	n	n
SMILES	Six1-Eya2 blk	CtBP-E1A blk	GALK inhibitor	Eya2 phos inh	TrxR1 inh	TrxR1 substrate
O=C(CSc1ccc(-c2ccccn2)nn1)c1ccc([N+](=O)[O-])cc1	-66.6	-82.5	n	n	n	n
CCc1ccc(/C(C)=N/NC(=O)c2ccccn2)cc1	n	n	n	n	n	n
CC(=O)Oc1ccc2c(=O)c(/C=N/c3cc(=O)[nH]c(=S)[nH]3)coc2c1	-74.6	n	n	n	u	n
Cc1ccc(/C=C2/C(=O)N(c3ccccc3)C(=S)N2C)o1	n	n	n	n	20µM	n
CCN(CC)c1ccc(/C=C/C(=O)c2cccnc2)cc1	n	x	n	n	n	n
COc1cc2[nH]c(=S)nc(NCc3ccccc3)c2cc1OC	-78	-82	n	u	n	n
CCCCn1c(=O)n(-c2ccc(Br)cc2F)c(=O)c2c3c(sc21)CN(C(C)=O)CC3	x	x	x	x	n	n
CCCCCCN(C(=O)CCl)c1ccccc1	n	x	n	n	18µM	n
O=C(NCCc1ccccc1)c1ccc2nc(-c3ccco3)c(-c3ccco3)nc2c1	n	n	n	n	3.16µM	n
O=C(CC(Nc1ccc(Cl)cc1)C(=O)O)c1ccccc1 (stereo not given)	n	n	n	n	28µM	n
Cc1ccccc1S(=O)(=O)Cc1ccc(C(=O)N(C)C2CCCCC2)o1	n	n	n	n	56.2µM	n
COc1cccc(CNC(=O)Cn2c(=O)nc(-c3ccccc3F)c3cc(Cl)ccc32)c1	x	x	x	x	n	n
Cc1cc(NC(=O)CSc2nnc(C)o2)no1	u	-85.7	n	n	n	n
O=C(OCn1ncc(Br)c(Br)c1=O)c1ccc(F)cc1	n	n	n	n	1.78µM	n
COc1ccc(C(=O)COC(=O)Cn2nnc3ccccc32)cc1Br	n	n	n	n	n	n
CCC(C)S(=O)(=O)c1oc(-c2ccc(F)cc2)nc1S(=O)(=O)c1ccc(F)cc1 (stereo not given)	x	x	x	x	2µM	n
Cc1c(C(=O)c2no[n+]([O-])c2C(=O)c2cnn(C)c2C)cnn1C	n	n	n	n	1.26µM	n
Cc1ccc(-c2cc(C(=O)Nc3cccnc3)c3ccccc3n2)o1	u	n	n	n[15.4 µM]	8.9µM	n
O=C(CC(Nc1cccc(Cl)c1Cl)C(=O)O)c1ccccc1 (stereo not given)	n	n	n	n	40µM	n
Nc1c(S(=O)(=O)c2cccs2)c2nc3ccccc3nc2n1/N=C/c1cccc(O)c1	-87.5	-92.5	n	n	n	n
CC(C)C(NC(=O)c1ccccc1)C(=O)OCC(=O)N1CCCC1 (stereo not given)	n	n	x	n	n	n
COc1ccc(C(C#N)N2CCC(c3ccccc3)=N2)cc1OC (stereo not given)	n	n	n	n	3.16µM	n
O=C(NC(=S)NNC(=O)c1ccccc1O)c1ccc([N+](=O)[O-])cc1	-86.4	x	n	n	n[2.29 µM]	n
CN(C)S(=O)(=O)c1ccc(C(=O)NCCN2C(=O)S/C(=C\c3cccnc3)C2=O)cc1	n	n	n	n	n	n
Cc1cc(C)c(/C=C/c2onc(C)c2S(=O)(=O)N2CCC(C(=O)Nc3ccc(Cl)c(C(F)(F)F)c3)CC2)c(C)c1	x	x	x	x	n	n
SMILES	Six1-Eya2 blk	CtBP-E1A blk	GALK inhibitor	Eya2 phos inh	TrxR1 inh	TrxR1 substrate
O=c1nc2s/c(=C\c3ccco3)c(=O)n2nc1Cc1ccc(F)cc1	-81	-80	n	n	n	n
CCOC(=O)[C@@H](C)N(C(=O)OC(C)(C)C)S(=O)(=O)N(Cc1ccccc1)[C@@H](C(=O)OC)C(C)C	x	x	x	x	n	n
O=C(/C=C/c1ccc(Cl)cc1)c1cccnc1	n	n	n	n	31.6µM	n
CCC(CC)C(=O)Nc1cccc(-c2cn3cccnc3n2)c1	x	x	x	x	n	n
CCS(=O)(=O)c1ncc(Cl)c(C(=O)NCc2ccccc2)n1	x	x	x	x	5.6µM	n
O=c1[nH]c(=O)n(Cc2ccc(Oc3ccccc3)cc2)cc1Br	x	x	x	n	x	x
CC(CN1c2ccccc2Sc2ccccc21)N(C)C (stereo not given)	n	n	n	n	11.9µM!	n
